Only some compounds are listed: those with a hit (about 3.2% of all), similar ones and a draw of the others.
14-3-3 Bad PPI: disrupts binding of bovine 14-3-3 zeta to phospho-Bad peptide; P63103; TR-FRET 14-3-3zeta/Dy647-pBad peptide displacement, 1 h; inhibition, % at 21.7 µM; 220,000 compounds, 0.71% hits; AID 781;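 active = inhibition above about 70%, limit read from the data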;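 also: 0% = full 14-3-3 plus peptide FRET controls and 100% = background without 14-3-3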
p47phox inh: blocks human p47phox regulatory protein of NADPH oxidases; inhibition, % at 24.7 µM; P14598; 220,000 compounds, 0.53% hits; p47phox/p22phox peptide binding, fluorescence polarization, 2 h;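 active = inhibition above about 30%, limit read from the data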;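 also: 0% = p47phox with labelled peptide and 100% = labelled peptide alone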
Target sequence (P14598 whole entry, looked up): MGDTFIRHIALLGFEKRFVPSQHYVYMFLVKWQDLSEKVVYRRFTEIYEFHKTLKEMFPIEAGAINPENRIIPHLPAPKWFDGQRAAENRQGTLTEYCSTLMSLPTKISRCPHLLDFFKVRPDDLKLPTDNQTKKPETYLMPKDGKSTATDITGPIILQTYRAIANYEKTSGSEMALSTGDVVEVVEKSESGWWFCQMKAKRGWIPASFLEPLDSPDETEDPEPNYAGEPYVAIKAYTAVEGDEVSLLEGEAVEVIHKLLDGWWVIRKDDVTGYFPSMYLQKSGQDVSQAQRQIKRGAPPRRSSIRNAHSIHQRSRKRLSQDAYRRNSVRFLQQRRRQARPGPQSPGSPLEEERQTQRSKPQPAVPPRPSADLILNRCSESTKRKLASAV
Mcl1-Noxa inh: Mcl-1/Noxa interaction inhibition; TR-FRET Mcl-1/Noxa peptide binding, 2 h; 220,000 compounds, 1.5% hits; inhibition, % at 21.7 µM; Q07820; AID 1022;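 active = compounds that cut the protein-peptide binding signal by more than 50% relative to plate controls in a single-dose test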;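 also: His-tagged Mcl-1 with rhodamine Noxa BH3 peptide and terbium anti-His antibody; 0% = Mcl-1 plus Noxa peptide wells and 100% = peptide-only wells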
Mcl-1 Bim block: human Bim-Mcl-1 interaction inhibition; AID 1009; 190,000 compounds, 0.1% hits; inhibition, % at 10 µM; Bead-based flow cytometry, Bim peptide-Mcl-1 binding; Q07820; in the data active = inhibition above about 40%;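 also: 0% = no compound tracer wells and 100% = peptide blocker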
Mcl1-Bid inh: disrupts binding of human Mcl-1 to Bid peptide. 220,000 compounds, 0.97% hits. Q07820. AID 1021. inhibition, % at 21.7 µM. TR-FRET Mcl-1/Bid-Dy647 peptide binding, 1536-well;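 active = compounds that cut the binding signal by more than half at the single screening dose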;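 also: His-tagged Mcl-1 with europium anti-His antibody binding Bid BH3 peptide; 0% = Mcl-1 plus peptide wells and 100% = peptide-only wells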
* = called active by the depositor; . = no result shown; [ ] = dose if it differs, or a comment.

SMILES	14-3-3 Bad PPI	p47phox inh	Mcl1-Noxa inh	Mcl-1 Bim block	Mcl1-Bid inh
Cc1ncc(CN2CCN(C(C)C)C(CCO)C2)s1 (centres undefined)	-9	4	12	-4	-8
COc1ccc(C2C(C#N)=C(C)NC(C)=C2C(=O)OC(C)C)c(OC)c1 (centres undefined)	-13	-3	-1	0	-35
O=C(Cn1nc([N+](=O)[O-])nc1Br)NC(c1ccccc1)c1ccccc1	12	2	11	-9	-43
COc1ccc(S(=O)(=O)N(C(=O)c2ccncc2)c2ccc(OC(=O)c3ccncc3)cc2)cc1	-2	-4	16	0	-9
O=[N+]([O-])c1cccc(COc2ncnc3cc([N+](=O)[O-])ccc23)c1	9	4	53*	.	-50
O=C(c1ccc(F)cc1)C(CCCCCC(CN1CCOCC1)C(=O)c1ccc(F)cc1)CN1CCOCC1 (centres undefined)	70*	0	18	0	17
COc1cc2oc(-c3ccc(O)cc3)cc(=O)c2c(OC)c1O	-1	7	39	.	-105
COc1ccc(/C=c2\s/c(=C(/C#N)C(=O)NCc3ccco3)n(-c3ccccc3)c2=O)cc1	8	-31	10	0	-9
O=C(NC1CCCCC1)C(c1ccc(F)cc1)N(CCc1ccccc1)C(=O)CN1C(=O)c2ccccc2S1(=O)=O (centres undefined)	6	31*	-11	-6	-8
C/C(=N/NC(=O)c1ccc(Cl)s1)c1ccc(NC(=O)COc2ccc(Cl)cc2)cc1	52	-13	-69	-4	55*
COc1ccc(S(=O)(=O)Nc2ccc(O)c3ccccc23)cc1	2	-17	66*	-10	-7
Nc1ccc(-c2nc3ccc(N)cc3[nH]2)cc1	6	-8	31	10	-42
O=S(=O)(Nc1ccc(-n2cnnn2)cc1)c1ccc(F)c(F)c1F	1	-15	5	.	2
O=C(NCCCN1CCN(c2ccccc2F)CC1)Nc1ccc(F)cc1	-4	-17	41	-1	-46
CSc1ccc(S(=O)(=O)N(C)Cc2ccccc2)cc1	-9	-8	-3	0	-19
O=C(NC(=S)N1CCOCC1)c1cc2ccccc2o1	-9	-6	3	9	-43
CCNC(=S)Nc1scc(-c2ccccc2)c1C(=O)OCC	-2	-1	7	-3	-82
COc1ccc(-c2nnc(NC(=O)C3=COCCO3)o2)cc1	-3	-3	18	-1	-52
C#CCOCCOCCOCCNc1nc(N2CCN(C(=O)Cn3cc(CCCCN)nn3)CC2)nc(N2CCN(C(=O)[C@H](C)n3cc(CCCN=C(N)N)nn3)CC2)n1	80*	8	23	-2	47
CN(C)S(=O)(=O)c1ccc(Cl)c(NC(=O)COC(=O)c2ccc3c(c2)NC(=O)CS3)c1	-8	-29	24	.	-13
COc1cc(/C=N/N(C)c2ccccc2)ccc1O	12	-9	56*	0	-36
FC(F)(F)c1ccc(Cl)c(N/N=C/c2ccc(N3CCOCC3)s2)c1	-18	-15	67*	2	-22
O=C(/C=C/c1cccs1)N1CCCCC1	-4	0	7	0	-20
O=c1[nH]c(CSc2ncnc3sc(-c4ccccc4)cc23)nc2ccccc12	50	-38	19	.	61*
COc1ccc(OC)c(-c2csc(N(CC3CCCO3)C(=O)C3CCCCC3)n2)c1 (centres undefined)	-6	-10	13	3	-34
SMILES	14-3-3 Bad PPI	p47phox inh	Mcl1-Noxa inh	Mcl-1 Bim block	Mcl1-Bid inh
CCCc1c(C)c(C#N)c2nc3ccccc3n2c1NCCCN1CCOCC1	-17	2	9	3	-16
COC(=O)CNC(=O)c1ccc(F)cc1	1	5	-4	.	-21
CCOC(=O)CCCNC(=O)CCNC(=O)c1ccc(OCC)cc1	0	2	66*	-1	-12
CC(C)C(=O)NNS(=O)(=O)c1ccccc1	-3	-2	3	0	-16
Cc1ccc(O)c(N=Cc2cc(Cc3ccccc3)cc([N+](=O)[O-])c2O)c1	36	-13	56*	-1	-89
COc1ccc(OC)c(Nc2nc(=O)c3cccnc3s2)c1	-10	60*	56*	0	-59
COCCN(C(=S)Nc1ccc(C)cc1)C(C)c1cccnc1 (centres undefined)	-10	-7	-2	-2	-12
O=C1CCCC2=C1C(c1ccc(O)c(O)c1)c1c(ccc3ncccc13)N2 (centres undefined)	6	14	79*	7	-44
Cc1nn(C(C)C(=O)Nc2ccc3c(c2)OCO3)c(C)c1[N+](=O)[O-] (centres undefined)	-7	.	-3	-1	-3
COC(=O)Cn1c2ccccc2c2nc(C)sc21	-15	-11	21	-2	39
C/C=C/C=C/C(=O)N1CC[C@]23c4ccccc4N[C@H]4N(C)c5cccc6c5[C@]42CCN([C@H]6C2OC2(C)C)[C@H]13 (some centres undefined)	-4	-3	64*	.	-109
COC(=O)Cn1c(=NC(=O)c2sc3ccccc3c2Cl)sc2cc(S(N)(=O)=O)ccc21	86*[fluorescence artefact?]	-4	-123	-2	-174
CCCCN(C(=O)NC(=O)Nc1ccc(C)cn1)S(C)(=O)=O	1	-2	-6	-1	-5
CNC(=S)Nc1cc(C)ccc1OC(F)F	6	.	37	-4	98*
CC1C(=O)NN=C1C(=O)N/N=C\c1ccc(O)cc1O (centres undefined)	-5	-8	74*	1	-75
COc1ccc(-n2cc(-c3ccccc3)[nH]c2=S)cc1	-4	-1	11	-16	-102
CN(CC1CCOCC1)C(=O)CC1C(=O)NCCN1C/C=C/c1ccccc1 (centres undefined)	-9	0	-1	4	-38
COc1ccc(-n2cccc2/C=C2\C(=N)N3N=C(c4ccco4)SC3=NC2=O)cc1	82*	-75	87*	2	81*
O=C(CN1CCN(c2ccc(O)cc2)CC1)Nc1ccc(SC(F)F)cc1	-11	0	70*	-2	-64
Cc1ccc(CSCCNS(=O)(=O)c2ccccc2)cc1	-18	-17	12	-3	-19
O=C(NCc1ccccc1)c1ccc2nc(-c3ccco3)c(-c3ccco3)nc2c1	-6	-11	102*	4	12
CCOC(=O)c1sc(NC(=O)CSc2n[nH]c(-c3ccccc3)n2)c(C#N)c1C	18	-37	38	-5	13
O=C(COC(=O)c1cc[n+]([O-])cc1)Nc1ccccc1Cl	-7	-1	-6	0	87*
O=C(N/C=C/c1ccco1)OCc1ccccc1	-11	-25	4	0	-39
COc1ccc(C2Cc3ccccc3C(=O)O2)cc1 (centres undefined)	-8	-11	3	2	3
Cc1ccc(N=C2NC(=O)/C(=C\c3ccsc3)S2)c(C)c1	5	-19	5	-3	8
CCc1cccc(CC)c1NC(=S)N1CCn2cccc2C1c1cccnc1 (centres undefined)	-7	-7	17	22	75*

Screening results deposited in PubChem BioAssay by several laboratories.
